Values joined by “and” are separate entries in the source; they are usually repeats but may differ in a detail not shown here. Equal entries are not always repeated. The campaign covered roughly 5,500 compounds. About 2,000 (36%) were called active. Not shown: some 18% with an inconclusive outcome. Cut-off read from the data, not from the text of the source: active = normalized growth mostly below about 0.91 (no sharp cut-off); inconclusive = no clear call, values can overlap the other calls; inactive = mostly above about 0.92. Some of the results follow.
Test: chemical genetic growth profiling, strain panel (AID 1159580);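 note: tested at 20 µM; growth read once vehicle control cultures reached saturation at 30 °C; 1 = growth at the plate median or of vehicle wells; lower values mean less growth of the strain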
Settings: growth OD

Measured: normalized growth

O=C(O)c1cc2cc(Cc3cccnc3)ccc2o1
inactive: S. cerevisiae deletion strains, locus YAL013W, strain DEP1, hits give low values 1.02 | S. cerevisiae deletion strains, locus YAL040C, strain CLN3, hits give low values 0.986 | S. cerevisiae deletion strains, locus YBR021W, strain FUR4, hits give low values 1 | S. cerevisiae deletion strains, locus YBR229C, strain ROT2, hits give low values 1.01 | S. cerevisiae deletion strains, locus YCL029C, strain bik1, hits give low values 0.995 | S. cerevisiae deletion strains, locus YCL061C, strain MRC1 (second series), hits give low values 1.01 | S. cerevisiae deletion strains, locus YDL035C, strain GPR1, hits give low values 0.994 | S. cerevisiae deletion strains, locus YDL074C, strain BRE1, hits give low values 0.995 | S. cerevisiae deletion strains, locus YDL101C, strain DUN1, hits give low values 1.01 | S. cerevisiae deletion strains, locus YDL134C, strain PPH21, hits give low values 0.993 | S. cerevisiae deletion strains, locus YDL185W, strain tfp1, hits give low values 0.994 | S. cerevisiae deletion strains, locus YDL192W, strain arf1, hits give low values 1 | S. cerevisiae deletion strains, locus YDR101C, strain arx1, hits give low values 1.02 | S. cerevisiae deletion strains, locus YDR162C, strain NBP2, hits give low values 1 | S. cerevisiae deletion strains, locus YDR318W, strain mcm21, hits give low values 0.986 | S. cerevisiae deletion strains, locus YDR363W, strain ESC2, hits give low values 1.01 | S. cerevisiae deletion strains, locus YDR388W, hits give low values 0.989 | S. cerevisiae deletion strains, locus YDR502C, strain sam2, hits give low values 0.996 | S. cerevisiae deletion strains, locus YEL061C, strain CIN8, hits give low values 1 | S. cerevisiae deletion strains, locus YER002W, strain NOP16, hits give low values 0.99 | S. cerevisiae deletion strains, locus YER110C, hits give low values 0.995 | S. cerevisiae deletion strains, locus YER155C, strain BEM2, hits give low values 1.01 | S. cerevisiae deletion strains, locus YER167W, strain BCK2, hits give low values 1 | S. cerevisiae deletion strains, locus YGL078C, strain dbp3, hits give low values 0.991 | S. cerevisiae deletion strains, locus YGL086W, strain mad1, hits give low values 0.998 | S. cerevisiae deletion strains, locus YGL248W, strain PDE1, hits give low values 1 | S. cerevisiae deletion strains, locus YGR135W, strain pre9, hits give low values 1.01 | S. cerevisiae deletion strains, locus YGR229C, strain SMI1, hits give low values 1.05 | S. cerevisiae deletion strains, locus YGR252W, strain gcn5, hits give low values 0.92 | S. cerevisiae deletion strains, locus YHR030C, strain SLT2, hits give low values 0.997 | S. cerevisiae deletion strains, locus YHR079C, strain IRE1 (second series), hits give low values 0.985 | S. cerevisiae deletion strains, locus YHR094C, strain hxt1, hits give low values 0.995 | S. cerevisiae deletion strains, locus YHR129C, strain ARP1, hits give low values 0.997 | S. cerevisiae deletion strains, locus YHR200W, strain rpn10, hits give low values 0.994 | S. cerevisiae deletion strains, locus YIL066C, strain RNR3, hits give low values 1.01 | S. cerevisiae deletion strains, locus YIL073C, strain SPO22, hits give low values 1.01 | S. cerevisiae deletion strains, locus YIL125W, strain kgd1, hits give low values 0.999 | S. cerevisiae deletion strains, locus YIR030C, strain dcg1, hits give low values 0.995 | S. cerevisiae deletion strains, locus YJL095W, strain BCK1, hits give low values 1.01 | S. cerevisiae deletion strains, locus YJL134W, strain LCB3, hits give low values 1 | S. cerevisiae deletion strains, locus YJL168C, strain set2, hits give low values 0.991 | S. cerevisiae deletion strains, locus YJL187C, strain SWE1 (second series), hits give low values 1.01 | S. cerevisiae deletion strains, locus YJR043C, strain POL32, hits give low values 1.02 | S. cerevisiae deletion strains, locus YJR075W, strain HOC1, hits give low values 1.01 | S. cerevisiae deletion strains, locus YKL009W, strain mrt4, hits give low values 0.983 | S. cerevisiae deletion strains, locus YKL068W, hits give low values 0.992 | S. cerevisiae deletion strains, locus YKL085W, strain MDH1 (second series), hits give low values 0.999 | S. cerevisiae deletion strains, locus YKL085W, strain MDH1, hits give low values 0.999 | S. cerevisiae deletion strains, locus YKL190W, strain CNB1, hits give low values 1.01 | S. cerevisiae deletion strains, locus YKR001C, strain vps1, hits give low values 0.997 | S. cerevisiae deletion strains, locus YLR039C, strain RIC1, hits give low values 1.01 | S. cerevisiae deletion strains, locus YLR058C, strain SHM2, hits give low values 1.01 | S. cerevisiae deletion strains, locus YLR102C, strain apc9, hits give low values 0.991 | S. cerevisiae deletion strains, locus YLR262C, strain YPT6, hits give low values 1.03 | S. cerevisiae deletion strains, locus YLR268W, strain sec22, hits give low values 0.986 | S. cerevisiae deletion strains, locus YLR330W, strain CHS5, hits give low values 1.01 | S. cerevisiae deletion strains, locus YLR342W, strain FKS1 (second series), hits give low values 0.988 | S. cerevisiae deletion strains, locus YLR371W, strain rom2, hits give low values 0.988 | S. cerevisiae deletion strains, locus YLR418C, strain cdc73, hits give low values 0.975 | S. cerevisiae deletion strains, locus YML016C, strain PPZ1, hits give low values 1 | S. cerevisiae deletion strains, locus YML032C, strain rad52, hits give low values 0.995 | S. cerevisiae deletion strains, locus YML124C, strain tub3, hits give low values 0.994 | S. cerevisiae deletion strains, locus YMR078C, strain ctf18, hits give low values 0.995 | S. cerevisiae deletion strains, locus YMR223W, strain ubp8, hits give low values 0.995 | S. cerevisiae deletion strains, locus YMR263W, strain SAP30, hits give low values 1 | S. cerevisiae deletion strains, locus YMR307W, strain GAS1, hits give low values 0.967 and 0.989 | S. cerevisiae deletion strains, locus YNL067W, strain RPL9B, hits give low values 1 | S. cerevisiae deletion strains, locus YNL153C, strain GIM3, hits give low values 1.02 | S. cerevisiae deletion strains, locus YNL175C, strain NOP13, hits give low values 1 | S. cerevisiae deletion strains, locus YNL197C, strain WHI3, hits give low values 1.02 | S. cerevisiae deletion strains, locus YNL224C, strain SQS1, hits give low values 1.02 | S. cerevisiae deletion strains, locus YNL233W, strain BNI4, hits give low values 1 | S. cerevisiae deletion strains, locus YNL250W, strain rad50, hits give low values 0.989 | S. cerevisiae deletion strains, locus YNL271C, strain bni1, hits give low values 0.999 | S. cerevisiae deletion strains, locus YNL298W, strain CLA4, hits give low values 0.981 | S. cerevisiae deletion strains, locus YNL307C, strain MCK1, hits give low values 0.995 | S. cerevisiae deletion strains, locus YNR052C, strain pop2, hits give low values 0.99 | S. cerevisiae deletion strains, locus YOL006C, strain TOP1, hits give low values 1.04 | S. cerevisiae deletion strains, locus YOL012C, strain htz1 1.18 | S. cerevisiae deletion strains, locus YOL147C, strain pex11, hits give low values 0.995 | S. cerevisiae deletion strains, locus YOR061W, strain CKA2, hits give low values 1.01 | S. cerevisiae deletion strains, locus YOR069W, strain VPS5, hits give low values 1 | S. cerevisiae deletion strains, locus YOR083W, strain WHI5 (second series), hits give low values 1.03 | S. cerevisiae deletion strains, locus YOR136W, strain idh2, hits give low values 0.997 | S. cerevisiae deletion strains, locus YOR144C, strain elg1, hits give low values 0.995 | S. cerevisiae deletion strains, locus YOR184W, strain ser1, hits give low values 0.988 | S. cerevisiae deletion strains, locus YOR316C, strain cot1, hits give low values 0.992 | S. cerevisiae deletion strains, locus YPL055C, strain LGE1, hits give low values 1.03 and 1.01 | S. cerevisiae deletion strains, locus YPL241C, strain CIN2, hits give low values 1.01 | S. cerevisiae deletion strains, locus YPR119W, strain clb2, hits give low values 0.992 | S. cerevisiae deletion strains, locus YPR141C, strain kar3, hits give low values 0.996 | S. cerevisiae deletion strains, locus YPR163C, strain tif3, hits give low values 0.993 | S. cerevisiae deletion strains, locus YPR167C, strain met16, hits give low values 0.991 | S. cerevisiae deletion strains, strain wtn01, hits give low values 0.986 | S. cerevisiae strains, strain wild type, hits give low values 1
